{
  "source": "PubChem BioAssay (NCATS)",
  "note": "Results filed as inconclusive are left out. Values without a mark were called inactive. Calls of active or inactive are those of the source. Calls follow the shape of the dose curve; as a rule, active = well fitted cell-killing curve with a large enough effect; inconclusive = small, poorly fitted or top-dose-only effect; inactive = no such curve, though single readings can be large or run the other way. Peptide text beside a SMILES is read from it. Potency is read from the fitted curve at half-maximal effect.",
  "data": [
    {"assay": "Cell Viability - LYMP2-001 (AID 921); also: nearly all actives have a fitted effect of over 70% in size;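 as to activity change, negative = cytotoxic: 0% = DMSO only and full inhibition = tetraoctylammonium bromide control wells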", "settings": "LYMP2-001 lymphoblastoid cell viability; series mostly up to 92.2 µM; activity change, negative = cytotoxic: at the top concentration", "source_text": "NIH Chemical Genomics Center [NCGC]\nNIH Molecular Libraries Screening Centers Network [MLSCN]\nNational Institutes of Environmental Health Sciences [NIEHS]\nNational Toxicology Program [NTP]\nWe have developed a 1536-well cell-based assay for quantitative high throughput screening (qHTS) against a number of cell lines to determine in vitro cytotoxicity of small molecules. This particular assay uses a human lymphoblastoid cell line (LYMP2-001) purchased from Coriell Institute for Medical Research.\nNCGC Assay Protocol Summary:\nThe CellTiter-Glo luminescent cell viability assay (Promega) is a homogeneous method to measure the number of viable cells in culture. The end point readout of this assay is based on quantitation of intracellular ATP, an indicator of metabolic activity, using the luciferase reaction. Luciferase catalyzes the oxidation of beetle Luciferin to oxyluciferin and light in the presence of ATP. The luminescent signal is proportional to amount of ATP present.\nUsing the CellTiter-Glo luminescent cell viability assay, the amount of cellular ATP was measured in the lymphoblastoid cell line with complete culture medium following compound treatment for 24 hours. The assay was performed in opaque white Kalypsys 1536-well plates. In the screen, tetraoctylammonium bromide was used as positive control. Library compounds were measured for their ability to cause acute toxicity in the cell line, as reflected by a decrease in intracellular ATP levels, in a concentration-dependent manner. […] AC50 values were determined from concentration-response data modeled with the standard Hill equation.\nqHTS protocol for CellTiter Glo lymphoblastoid cellular assay\n[Step] [Parameter] [Value] [Description]\n1. Reagent; 5 uL; 2500 lymphoblastoid cells/well\n2. Time; 5 hr; 37 C incubation\n4. Controls; 23 nL; Tetraoctylammonium bromide 6.4pM to 92 uM\n5. Time; 24 hr; 37 C incubation\n6. Reagent; 5 uL; CellTiter Glo reagent\n7. Time; 30 min; Room Temperature\n8. Detection; Luminescence; Viewlux plate reader\nKeywords: cell viability, cytotoxicity, lymphoblastoid cell line, luminescence, NTPHTS, NTPHTS_NCGC, NIEHS, DSSTox, MLSMR, MLSCN, NIH Roadmap, qHTS, NCGC", "units": {"activity change, negative = cytotoxic": "%"}, "values": [
      {"compound": "c1ccc2[nH]c(-c3cscn3)nc2c1", "activity change, negative = cytotoxic": -26.5},
      {"compound": "NS(=O)(=O)c1cc(C(=O)O)c(NCc2ccco2)cc1Cl", "activity change, negative = cytotoxic": -19.1},
      {"compound": "CC(=O)Nc1ccc(O)cc1", "activity change, negative = cytotoxic": -18.8},
      {"compound": "Cc1ccc(C)c(OCCCC(C)(C)C(=O)O)c1", "activity change, negative = cytotoxic": -12.9},
      {"compound": "CCc1nc(N)nc(N)c1-c1ccc(Cl)cc1", "activity change, negative = cytotoxic": -12.5},
      {"compound": "CN(C)c1ccc2nc3ccc(=[N+](C)C)cc-3sc2c1", "Potency": "10 µM (active)"},
      {"compound": "CS(=O)(=O)OCCCCOS(C)(=O)=O", "Potency": "inactive"},
      {"compound": "COc1c2occc2cc2ccc(=O)oc12", "activity change, negative = cytotoxic": -7.67},
      {"compound": "COC(=O)[C@H](Cc1ccccc1)NC(=O)[C@@H](N)CC(=O)O", "note": "(H-Asp-Phe-OMe)", "activity change, negative = cytotoxic": -10.7},
      {"compound": "CCCc1cc(=O)[nH]c(=S)[nH]1", "activity change, negative = cytotoxic": 0.688}
    ]}
  ]
}
